From ChEMBL document CHEMBL1157539, “Thousands of chemical starting points for antimalarial lead identification” (Nature, 2010) come the findings set out here.

As a reminder, the Inhibition is the share of the control response that was lost under treatment. A lower Inhibition goes with a response near the control.

What all share (assay type): functional
The test system of test [1] is Plasmodium falciparum. In words: GSK_TCMDC: Inhibition of Plasmodium falciparum 3D7 in whole red blood cells, using parasite LDH activity as an index of growth. Test compounds present at 2uM.
For test [2], the system named is Plasmodium falciparum. The test can be described thus: GSK_TCMDC: Inhibition of Plasmodium falciparum Dd2 in whole red blood cells, using parasite LDH activity as an index of growth. Test compounds present at 2uM.
The test system of a further test is HepG2. In words: GSK_TCMDC: Percent inhibition of human HepG2 cell line. Test compounds present at 10uM.

The structures appear in SMILES notation.

`Cc1ccc(-c2nc3cc(NC(=O)c4ccc([N+](=O)[O-])o4)ccc3o2)cc1Cl`: the Inhibition came to 100% in the test on Plasmodium falciparum [1], 97% in the test with Plasmodium falciparum [2] and 24% in the test on HepG2.
For `CN(C)CCNC(=O)c1ccc2c(c1)n(C1CCN(S(=O)(=O)c3ccc(-c4ccccc4)cc3)CC1)c(=O)n2CC1CCCCC1`, in that order: 100%, 66% and 47%.
For `N#Cc1ccc(N[C@@H](CC2CCCCC2)C(=O)NCc2cc(Cl)cc(Cl)c2)c2ccccc12.O=C(O)C(F)(F)F`, in that order: 94%, 88% and 34%.
For `COc1ccccc1CN1CCC(NC(=O)c2ccc(-c3ccc(N(C)C)cc3)s2)CC1.O=C(O)C(F)(F)F`, the figures for the Inhibition with Plasmodium falciparum [1], with Plasmodium falciparum [2] and with HepG2 were 90%, 38% and 29%, respectively.
For `COc1ccc(CNCCCCCNCc2ccc(Cl)c(Cl)c2)cc1Cl`, in that order: 98%, 43% and 42%.
For `Cc1cccc2nc(-c3ccc(-c4ccc(CNCc5cccc(N)c5)cc4)cc3)[nH]c12.O=C(O)C(F)(F)F`, in that order: 100%, 84% and 12%.
On the same counts, the results for `CC(NC(C)c1cccc(Cl)c1)C(=O)Nc1cc(C(F)(F)F)ccc1N1CCOCC1` (configuration not stated) are 89%, 33% and 30%.
Consider `COc1ccc(NC(=O)[C@H](CC(C)C)Nc2ccnc(Nc3ccccc3)n2)cc1.O=C(O)C(F)(F)F`, for which the Inhibition in the test with Plasmodium falciparum [1] stood at 92%; in the test with Plasmodium falciparum [2], 32%; in the test with HepG2 it was 0%.
On the same counts, the results for `CN(C)C(=O)c1ccc(CN(Cc2cccc(OC(C)(C)C)c2)Cc2ccc3c(c2)OCCO3)cc1` are 96%, 96% and 0%.
On to `Cc1cc(C)cc(-n2c(C)cc(/C=C3\SC(=Nc4ccc(Cl)cc4)NC3=O)c2C)c1`, for which the Inhibition was 97% with Plasmodium falciparum [1], 97% in the test with Plasmodium falciparum [2] and 12% with HepG2.
With `Cn1c(NC(=O)c2ccc(CNC(=O)c3ccc(O)c(-c4ccc(Cl)c(Cl)c4)c3)cc2)nc2ccccc21`, the Inhibition with Plasmodium falciparum [1] came to 94%; in the test with Plasmodium falciparum [2], 74%; in the test with HepG2, 20%.
For `CC(CNC(=O)[C@H]1CNCCN1C(=O)CCCc1ccccc1)c1ccccc1.O=C(O)C(F)(F)F` (some centres not stated), in that order: 94%, 1% and 12%.
On the same counts, the results for `CCCCCCCCc1nc(C)c(Br)c(O)c1Br` are 96%, 95% and 2%.
For `Cc1ccc(-c2nc(N3CCN(C(=O)c4ccco4)CC3)c3ccc(Cl)cc3n2)cc1`, in that order: 90%, 78% and 17%.
On to `Cc1cc(=O)oc2c1ccc1oc(C(O)c3ccc(Cl)cc3)c(C)c12` (configuration not stated), for which the Inhibition with Plasmodium falciparum [1] amounted to 95%; with Plasmodium falciparum [2], 96%; in the test on HepG2, 0%.
For `Cc1cccc2nc(-c3cccc(-c4cccc(NC(=O)c5cnccc5C(F)(F)F)c4)c3)[nH]c12`, the Inhibition in the test with Plasmodium falciparum [1] stood at 98%; with Plasmodium falciparum [2] it was 47%; with HepG2 it was 7%.
Regarding `O=C(O)C(F)(F)F.O=S(=O)(NCCN1CCCC1)c1ccc(-c2ccc(CNCc3ccsc3)cc2)s1`, the Inhibition in the test with Plasmodium falciparum [1] is 99%; in the test on Plasmodium falciparum [2] it was 40%; in the test with HepG2, 31%.
Turning to `COc1ccc(CN2CCCC(Nc3ccc(F)c(F)c3)C2)c(O)c1` (configuration not stated), the Inhibition with Plasmodium falciparum [1] was found to be 95%; in the test on Plasmodium falciparum [2], 83%; in the test with HepG2, 14%.
On the same counts, the results for `CCCC(C)NC(=O)[C@H](CC1CCCCC1)NC(=O)c1ccc(O)c(-c2cccc(C(F)(F)F)c2)c1` (some centres not stated) are 100%, 98% and 0%.
For `CC(C)n1cc2c(ccc3nc(N)nc(N)c32)n1`, in that order: 92%, 0% and 65%.
Regarding `CCc1ccc(NC(=O)c2cccc(CN3CCCN(CC4CCCCC4)CC3)c2)cc1.O=C(O)C(F)(F)F`, the figures for the Inhibition in the test with Plasmodium falciparum [1], with Plasmodium falciparum [2] and in the test with HepG2 were 85%, 41% and 62%, respectively.
On the same counts, the results for `CCCOc1ccc(C(=O)Nc2nonc2-c2ccc(OC)c(OC)c2)cc1` are 99%, 97% and 0%.
On the same counts, the results for `Cc1c(C(=O)N2CCCC(C(F)(F)F)C2)sc2cccc(F)c12` (configuration not stated) are 99%, 89% and 0%.
For `Cc1cc(N)c2cc(NC(=O)c3cc4ccccc4s3)ccc2n1`, in that order: 100%, 99% and 100%.
Turning to `COc1ccc(CNc2nccc3ccc(-c4ccc5nccn5c4)cc23)cc1.O=C(O)C(F)(F)F`, the Inhibition with Plasmodium falciparum [1] is given as 95%; in the test on Plasmodium falciparum [2], 47%; in the test with HepG2, 17%.
On the same counts, the results for `CN(C)CC1CCCN1Cc1ccccc1-c1cnn(C)c(=O)c1Oc1ccccc1F.O=C(O)C(F)(F)F` (configuration not stated) are 95%, 27% and 18%.
For `O=C(Nc1ccnc(-c2cccnc2)n1)c1cc(C(F)(F)F)cc(C(F)(F)F)c1`, in that order: 95%, 12% and 22%.
For `OC(c1ccc2ccccc2c1)C1CN(CCc2ccccc2)CCC1(O)c1ccccc1` (configuration not stated), in that order: 99%, 96% and 1%.
`O=C(NCCN1CCOCC1)c1ccc(N2CCC(Oc3ccc4ccccc4c3)CC2)nc1`: the Inhibition in the test with Plasmodium falciparum [1] is 92%; in the test on Plasmodium falciparum [2], 30%; in the test with HepG2, 1%.
